Test results taken from PubChem BioAssay.
The source made the active and inactive calls. Rule as the data show it, unless noted: active = inhibition above about 42%; inactive = the rest.

System: not listed separately
Assay: StAR promoter reporter inhibitors, counter-screen for LRH-1 inverse agonist project, cell-based, luminescence, high throughput (AID 651611; in the data active = inhibition above about 28%)
Settings: StAR promoter luciferase reporter counterscreen, at 3.6 µM, active compounds read high

| SMILES | inhibition |
| --- | --- |
| O=C(CCl)Nc1ccc(Oc2cnc3ccccc3n2)cc1 | 43.6% (active) |
| Cc1ccc(Oc2ccc(C(=O)NCc3ccncc3)cc2)cc1 | 10.2% (inactive) |
| Cc1ncc(CO)c(/C=N/Nc2ccc(C(F)(F)F)cn2)c1O | 71.1% (active) |
| Cc1ccc(C(=O)C(C(=O)/C=C/c2ccccc2)=C2SCCCS2)cc1 | 30.6% (active) |
| COc1ccc(S(=O)(=O)N2CCOCC2)cc1NC(=O)CCNC(=O)c1ccc(Br)cc1 | 90.4% (active) |
| CN(C)CCNC(=O)c1ccc(Cl)c2cc3ccccc3nc12 | 70.1% (active) |
| C=C1C(=O)C23CCC4C(C)(C(=O)OC)CCCC4(C)C2CCC1(O)C3 (stereo not drawn) | 67.4% (active) |
| COc1cccc2c1C(=O)c1c(O)c3c(c(O)c1C2=O)CC(O)(C(C)=O)CC3OC1CC(O)C(O)C(C)O1 (stereo not drawn) | 29.2% (active) |

Target: Nuclear receptor subfamily 5 group A member 2 (Homo sapiens) (UniProt O00482)
Assay: LRH-1 (NR5A2) inverse agonists, retest, confirmation, cell-based, luminescence (AID 651613);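 also: HEK293T cells co-transfected with LRH-1 and StAR promoter luciferase reporter; 0% = vehicle wells and 100% = parental cells lacking receptor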
Settings: cell-based LRH-1 luciferase reporter, inverse agonism; at 3.6 µM; active compounds read high

Chain of Nuclear receptor subfamily 5 group A member 2 (Homo sapiens) (O00482 whole entry, looked up): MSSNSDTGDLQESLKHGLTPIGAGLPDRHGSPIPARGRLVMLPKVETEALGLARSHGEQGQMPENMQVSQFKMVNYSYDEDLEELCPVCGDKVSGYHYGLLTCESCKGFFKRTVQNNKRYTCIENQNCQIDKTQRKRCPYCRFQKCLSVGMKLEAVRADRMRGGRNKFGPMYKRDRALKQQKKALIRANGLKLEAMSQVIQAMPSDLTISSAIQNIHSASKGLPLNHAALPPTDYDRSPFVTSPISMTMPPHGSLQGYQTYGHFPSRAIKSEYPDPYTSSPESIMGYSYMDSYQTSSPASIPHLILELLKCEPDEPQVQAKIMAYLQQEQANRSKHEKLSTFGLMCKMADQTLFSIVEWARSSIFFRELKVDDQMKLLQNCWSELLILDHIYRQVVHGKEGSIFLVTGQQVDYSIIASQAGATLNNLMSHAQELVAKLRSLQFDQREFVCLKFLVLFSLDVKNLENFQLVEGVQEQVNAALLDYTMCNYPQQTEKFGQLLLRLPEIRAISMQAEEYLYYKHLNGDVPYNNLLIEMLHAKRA

| SMILES | inhibition |
| --- | --- |
| O=C(CCl)Nc1ccc(Oc2cnc3ccccc3n2)cc1 | 74.4% (active) |
| Cc1ccc(Oc2ccc(C(=O)NCc3ccncc3)cc2)cc1 | 76.8% (active) |
| Cc1ncc(CO)c(/C=N/Nc2ccc(C(F)(F)F)cn2)c1O | 84% (active) |
| Cc1ccc(C(=O)C(C(=O)/C=C/c2ccccc2)=C2SCCCS2)cc1 | 54.2% (active) |
| O=C1c2c(O)ccc(O)c2C(=O)c2c(NCCNCCO)ccc(NCCNCCO)c21 | 77.4% (active) |
| COc1ccc(S(=O)(=O)N2CCOCC2)cc1NC(=O)CCNC(=O)c1ccc(Br)cc1 | 100% (active) |
| CN(C)CCNC(=O)c1ccc(Cl)c2cc3ccccc3nc12 | 73.1% (active) |
| COc1ccc(CCNc2c(C)c(C)nc3ncnn23)cc1 | 58.5% (active) |
| C=C1C(=O)C23CCC4C(C)(C(=O)OC)CCCC4(C)C2CCC1(O)C3 (stereo not drawn) | 70.5% (active) |
| COc1cccc2c1C(=O)c1c(O)c3c(c(O)c1C2=O)CC(O)(C(C)=O)CC3OC1CC(O)C(O)C(C)O1 (stereo not drawn) | 50.7% (active) |

Target: Steroidogenic factor 1 (Homo sapiens) (UniProt Q13285)
Assay: SF1 (NR5A1) inverse agonists, counter-screen for LRH-1 inverse agonist project, cell-based, luminescence, high throughput (AID 651614; in the data active = inhibition above about 44%;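 also: cells cotransfected with StAR promoter reporter and SF1 expression vector; 0% = vehicle on cells with receptor and 100% = vehicle on cells lacking receptor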)
Settings: cell-based SF1 luciferase reporter, at 3.6 µM, active compounds read high

Chain of Steroidogenic factor 1 (Homo sapiens) (Q13285 whole entry, looked up): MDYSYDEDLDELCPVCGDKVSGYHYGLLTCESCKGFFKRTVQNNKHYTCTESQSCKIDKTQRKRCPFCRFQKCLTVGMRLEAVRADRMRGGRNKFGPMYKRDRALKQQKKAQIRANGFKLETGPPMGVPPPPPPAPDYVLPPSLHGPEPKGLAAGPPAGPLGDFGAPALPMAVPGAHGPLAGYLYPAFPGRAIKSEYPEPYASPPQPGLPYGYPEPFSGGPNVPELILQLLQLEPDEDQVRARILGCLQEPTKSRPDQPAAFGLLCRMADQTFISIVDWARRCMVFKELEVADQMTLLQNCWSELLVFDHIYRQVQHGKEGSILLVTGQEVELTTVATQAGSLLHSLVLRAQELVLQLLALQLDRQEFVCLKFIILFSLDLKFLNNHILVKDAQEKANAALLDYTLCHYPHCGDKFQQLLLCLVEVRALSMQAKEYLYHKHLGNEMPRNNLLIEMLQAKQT

| SMILES | inhibition |
| --- | --- |
| O=C(CCl)Nc1ccc(Oc2cnc3ccccc3n2)cc1 | 77.4% (active) |
| Cc1ccc(Oc2ccc(C(=O)NCc3ccncc3)cc2)cc1 | 67.9% (active) |
| Cc1ncc(CO)c(/C=N/Nc2ccc(C(F)(F)F)cn2)c1O | 70.5% (active) |
| Cc1ccc(C(=O)C(C(=O)/C=C/c2ccccc2)=C2SCCCS2)cc1 | 47.2% (active) |
| O=C1c2c(O)ccc(O)c2C(=O)c2c(NCCNCCO)ccc(NCCNCCO)c21 | 56.3% (active) |
| COc1ccc(S(=O)(=O)N2CCOCC2)cc1NC(=O)CCNC(=O)c1ccc(Br)cc1 | 95% (active) |
| CN(C)CCNC(=O)c1ccc(Cl)c2cc3ccccc3nc12 | 67.4% (active) |
| COc1ccc(CCNc2c(C)c(C)nc3ncnn23)cc1 | 62.6% (active) |
| C=C1C(=O)C23CCC4C(C)(C(=O)OC)CCCC4(C)C2CCC1(O)C3 (stereo not drawn) | 82.1% (active) |
| COc1cccc2c1C(=O)c1c(O)c3c(c(O)c1C2=O)CC(O)(C(C)=O)CC3OC1CC(O)C(O)C(C)O1 (stereo not drawn) | 17.4% (inactive) |
